In PubChem BioAssay AID430 (Sanford-Burnham Center for Chemical Genomics, 2006):
Out of some 63,000 compounds screened, about 1,100 (1.7%) were called active. The sample as a whole holds a higher share of actives than the screen did. Potency and affinity values are given separately. Unmarked numbers belong to inactive results. No stated cut-off is given here; in the data, active means cytotoxicity above about 50%; inactive means the rest.

Test: cytotoxicity in HPDE-C7 cells, cell-based, fluorescence, HTS (AID 430);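 further: cells exposed to compound for 48 hours before viability readout; 0% = vehicle and 100% = reference cytotoxic drug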
Conditions: HPDE-C7 pancreatic duct cells viability, at 10 µM, stronger effect = higher value

SMILES | cytotoxicity
CC(C)OCCCN1C(=O)c2[nH]nc(-c3ccccc3O)c2C1c1cccc(Cl)c1 (configuration not stated) | -3.6%
COc1ccc(Nc2oc(-c3ccccc3Cl)nc2C#N)cc1 | 57.9% (active)
O=C1CC(N2CCOCC2)C(=O)N1CCc1ccccc1 (configuration not stated) | 5.1%
CCOC(=O)N1CCN(CC(=O)Nc2c(C(=O)OC)[nH]c3cccc(Cl)c23)CC1 | -17.3%
N=c1c2c(n(Cc3ccc(Cl)c(Cl)c3)c3c1CCC3)CCCC2 | 63.8% (active)
Cc1ccccc1-n1nc2c(c1NC(=O)COc1ccc(Cl)cc1)CS(=O)C2 (configuration not stated) | 10%
Cc1[nH]nc2c1C(Cc1ccccc1)C(C#N)=C(N)O2 (configuration not stated) | -12.3%
C=C(C)CSc1nc2nc(C)cc(C)n2n1 | 9.4%
Cc1cc2cc(C(c3nnnn3Cc3ccco3)N3CCc4ccccc4C3)c(=O)[nH]c2cc1C (configuration not stated) | -4.7%
OCCNCC(O)Cn1ccc2ccccc21 (configuration not stated) | -15.1%
O=C(Nc1nnc(C2CCCCC2)s1)c1ccc(Br)s1 | 7%
COC(=O)c1ccccc1OC(=O)c1ccc(Br)o1 | 7.5%
Cc1ccc2c(c1)N(C(=O)CSc1nncn1C)C(C)(C)c1ssc(=S)c1-2 | 14.3%
CC(C)COC(=O)C(C#N)c1nc2ccccc2nc1N1CCN(Cc2ccccc2)CC1 (configuration not stated) | -14%
CCOc1cc(C2C(C#N)=C(N)Oc3n[nH]c(CC)c32)ccc1OCCN1CCOCC1 (configuration not stated) | -1.8%
COC(=O)c1c(NC(=O)c2ccc(Br)o2)sc(C)c1C | 11%
COc1cccc(C2=CC(c3ccc(N(C)C)cc3)n3nnnc3N2)c1 (configuration not stated) | -3%
CCS(=O)(=O)n1nc(-c2ccccc2)cc1N | 1%
CCOc1cc(NC(=O)c2ccco2)c(OCC)cc1NC(=O)CCC(=O)NCc1cccnc1 | 32.8%
CCOC(=O)c1c(C)n(C)c2cc(Br)c(C(=O)OC)cc12 | 9.9%
CCOCCCn1c(=S)[nH]c2cc(C(=O)NCCN(CC)CC)ccc2c1=O | 1.7%
Cc1cccc(-n2nnnc2SCC(=O)c2cc(C)n(CC3CCCO3)c2C)c1 (configuration not stated) | -31.6%
O=C1NC(c2cccs2)Nc2ccccc21 (configuration not stated) | 5%

SMILES | cytotoxicity
O=C(O)C1C2C=CC3(CN(CC(O)COc4ccccc4)C(=O)C13)O2 (configuration not stated) | -8.7%
Cc1ccc2nc(NCc3ccccc3)[nH]c2c1 | 70.4% (active)
CN(Cc1ccccc1)Cc1nc2c(c(=O)n(C)c(=O)n2C)n1Cc1ccc(F)cc1 | -29.4%
CCCN(CCO)Cc1cccc(Cl)c1 | 6.6%
CCC(Sc1nncn1C)C(=O)Nc1nnc(-c2ccccc2Cl)s1 (configuration not stated) | 3.8%
CCOC(=O)c1c(NC(=O)CSc2n[nH]c(N)n2)sc(CC)c1C | -3.3%
O=C(NCc1ccc2c(c1)OCO2)c1cccc(Cl)c1 | -4.3%
COc1ccc2nc3c(cc2c1)c(NC(=O)c1cccs1)nn3CC(C)C | 50.8% (active)
CCOC(=O)c1sc(NC(=O)c2cccs2)cc1C | -16.1%
O=C(CN1CCOc2ccccc21)N1CCCC1 | 4.1%
COc1nc(Nc2cccc(C(F)(F)F)c2)nc(OC)n1 | -28.1%
O=S(=O)(NCCC1=CCCCC1)c1cccc2nsnc12 | -4.7%
O=C(CN1C(=O)C2C3C=CC(C3)C2C1=O)NCCN1CCCc2ccccc21 (configuration not stated) | -7.4%
CN1CCN(Cc2cc(COCc3ccccc3)c3cccnc3c2O)CC1 | -9.2%
COc1cccc2sc(Nc3nc(-c4ccccn4)cs3)nc12 | 65.7% (active)
COc1cccc(NC2=NC3(CCCCC3)N=C(N)N2)c1 | 3.1%
O=C(Nc1ccc(F)cc1)N1CCN(C/C=C/c2ccccc2)CC1 | 11.6%
CCCOc1ccccc1C1CC(=O)Nc2cc3c(cc21)OCCO3 (configuration not stated) | 63% (active)
COc1ccc(-c2ccc(SCC(=O)NCc3ccco3)nn2)cc1OC | 7.2%
CCOCCCNS(=O)(=O)c1ccc2c(c1)CCN2C(=O)CC | -23.1%
CCOc1ccc(NC(=O)CN2C(=O)COc3ccc(Cl)cc32)cc1 | -2%
CCOC(=O)c1[nH]c(C)c(C(=O)Nc2cc(Cl)ccc2C)c1C | 60.6% (active)
CC(=O)NC(CCS(C)(=O)=O)C(=O)Nc1c(C)cccc1C (configuration not stated) | 10.4%

SMILES | cytotoxicity
O=C(NCCCn1ccnc1)c1cn(-c2ccccc2)nc1-c1ccccc1 | -1.6%
CCCCOC(=O)CSC1=C(C#N)C(c2ccc3c(c2)OCO3)CC(=O)N1 (configuration not stated) | 28.6%
CCn1c(C2CC(=O)N(Cc3ccccc3)C2)nc2ccccc21 (configuration not stated) | -14.7%
O=C(NCCC1=CCCCC1)C1CCCN(S(=O)(=O)c2cnc[nH]2)C1 (configuration not stated) | -2.1%
CC(=O)C(C(C)=O)c1c(Cl)c(O)c(O)c2c(C(=O)c3ccccc3)coc12 | 82.2% (active)
O=C(O)c1c[nH]ccc1=O | -18.4%
COCCNC(=O)CSc1nc2cc(OC)c(OC)cc2c(=O)n1Cc1ccco1 | -1.3%
CNC(=O)c1ccc(N(Cc2ccccc2)S(C)(=O)=O)cc1 | 2.3%
COc1ccc(-c2noc(C)c2-c2ccc3ccccc3n2)c(O)c1 | 48.2%
Cc1cccc(S(=O)(=O)Nc2cccc(-c3cn4ccsc4n3)c2)c1 | 36.1%
COc1cc(OC)cc(C(=O)N2CCC(n3c(C)nc4cc(F)ccc43)CC2)c1 | 3%
CCOc1cccc(C(=O)Nc2ccc(N(CC)CC)cc2)c1 | 79.8% (active)
COc1ccc(N2CCN(C(=O)c3cc4c(-c5cccc(OC)c5)nn(C)c4s3)CC2)cc1 | -2.7%
CCOc1ccc(NS(=O)(=O)c2ccc(SC)cc2)cc1 | 7.2%
COc1cccc(-c2cc(C(=O)Nc3c(C)nn(Cc4ccccc4C)c3C)no2)c1 | -3.2%
CCc1ccccc1N(CC(=O)N1CCN(c2ccccc2)CC1)S(C)(=O)=O | -3%
CCOC(=O)N1CCN(C(=O)CSc2nnc(-c3ccc(C(C)(C)C)cc3)o2)CC1 | 2.6%
O=C(c1cnc2n(c1=O)CCS2)N1CCN(c2ccc(Cl)c(Cl)c2)CC1 | -3.5%
COc1ccc(OC)c(NC(=O)CCN2CCN(Cc3ccccc3)CC2)c1 | 0.1%
Clc1ccccc1-c1nnn(Cc2ccc(-c3nn[nH]n3)cc2)n1 | -10.8%
Cc1c(S(=O)(=O)N2CCN(c3cccc(C(F)(F)F)c3)CC2)c(=O)n(C)c(=O)n1C | 5.2%
COc1ccc2c(C)nc(Nc3nc(C)cc(=O)[nH]3)nc2c1 | 80.7% (active)
CCCCSc1nc2c(cnn2-c2ccc(F)cc2)c(=O)[nH]1 | -30.5%

SMILES | cytotoxicity
O=c1[nH]nnc2c1sc1nc(N3CCOCC3)c3c(c12)CCCC3 | 30.8%
CC(=O)c1ccc(NC(=O)C2CCC(C)NC2=O)cc1 (configuration not stated) | -4.9%
COn1cnnc1-c1ccccc1 | -8.8%
COc1cc(CN2CCSCC2)cc(OC)c1OC | -9.5%
CSc1nc(N2CCN(CCO)CC2)c2sc3nc(-c4ccco4)c4c(c3c2n1)CCC4 | -8.6%
COc1ccc(-c2nnc(COc3ccc4ccccc4c3)o2)cc1OC | 4.4%
CCOC(=O)C1C(=O)CC(C)(O)C(C(=O)OCC)C1c1ccccc1OC (configuration not stated) | -17.4%
CCOC(=O)c1sc(NC(=O)CCSC)nc1C | 26.2%
O=C1CC(N2CCN(c3nc4ccccc4s3)CC2)C(=O)N1Cc1cccs1 (configuration not stated) | 12.3%
Cn1c(NCC2CCCO2)nc2c1c(=O)n(Cc1ccccc1)c(=O)n2C (configuration not stated) | 4.9%
N#CC1=C(N)NC(SCc2ccccc2)=C(C#N)C12CCCCC2 | 72.2% (active)
O=C1Nc2ccccc2C12OCC(COc1ccc(Cl)cc1)O2 (configuration not stated) | 30.3%
CCC(C)NC(=O)C1c2cc(OC)c(OC)cc2C(=O)N(C)C1c1ccc(OC)cc1 (configuration not stated) | -7.8%
S=C1SCN(CCN2CCOCC2)CN1Cc1ccccc1 | 60.6% (active)
COc1ccc(NC(=O)CSC2=C(C#N)C(c3ccco3)C3=C(CCCC3=O)N2)c(OC)c1 (configuration not stated) | -2.1%
Cc1[nH]c(=O)[nH]c(=O)c1NS(=O)(=O)c1ccc2c(c1)CCCC2 | 10.1%
Cc1csc(SCc2nnc(-c3ccccc3Br)o2)n1 | -11.9%
CCN(CC)c1ccc2c(C)c(CN3CCOCC3)c(=O)oc2c1 | 24.1%
Cc1ccccc1OCC(=O)Nc1ccc(N2CCN(S(C)(=O)=O)CC2)cc1 | -2%
C=CCn1c(O)c(C(CC)=NCc2cccnc2)c(=O)[nH]c1=O | -2.2%
O=C(CN(Cc1ccc2c(c1)OCO2)C(=O)c1cnsn1)NC1CCCC1 | 7%
Cc1ccc2c(c1)N(CCCC(=O)NCC1COc3ccccc3O1)C(=O)CO2 (configuration not stated) | -5.2%
O=S(=O)(NCCc1ccccn1)c1cccs1 | -28.8%
